IMPase Li inh: cell-permeable IMPase inhibitors with lithium potentiation; CHO-M1 cells, IP1 TR-FRET (IP-One), carbachol + lithium; 210,000 tested, 0.35% active; Potency, µM (top dose mostly 59.4 µM), inactives show at the highest dose activity, negative = IMPase inhibition, actives largely listed as inhibitors;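 note: IP1 builds up when IMPase is blocked and the TR-FRET signal falls; potency is the fitted concentration of half-maximal effect; plate controls were basal vehicle for no effect and high inhibitor control for full effect; nearly all actives have a fitted effect of over 50% in size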
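Concentration–response in CHO-M1 cells, lithium-potentiated; 30 min at 37C. IP1 detected by competitive TR-FRET after 10 min lysis at RT. Hill-fitted AC50.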
12-hLO inh: inhibitors of human 12-lipoxygenase (ALOX12); P18054; purified 12-hLO, xylenol orange hydroperoxide absorbance; Potency, µM (series often up to 57.1 µM), inactives show at the top dose activity change, negative = inhibition, actives largely listed as inhibitors; AID 1452; 150,000 tested, 0.12% active; note: potency is the fitted concentration of half-maximal effect; nearly all actives have a fitted effect of over 55% in size
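Purified human 12hLO (150 nM final) was preincubated with compounds for 15 min at room temperature in 25 mM Hepes pH 7.0, 0.01% Triton X-100, then reacted with 40 uM arachidonic acid for 30 min. Hydroperoxide was detected with ferrous iron/xylenol orange.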
IMPase cell inh: membrane-permeable compound that blocks inositol monophosphatase; inhibition (IP1 accumulation), % at 46.1 µM; CHO-M1 cells, IP1 accumulation, HTRF TR-FRET ratio; AID 901; P97697; 120,000 tested, under 10 active; active = well fitted curve in the direction sought with a large enough effect in the signal ratio, not every such curve was filed as active; inconclusive = small, poorly fitted or top-dose-only effect, or a change in a side signal; inactive = no such curve, though single readings can be large or run the other way; the % refers to the signal ratio;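 note: cells stimulated with carbachol in lithium chloride buffer; plate controls were DMSO basal wells for no effect and reference inhibitor wells for full effect; higher means more IMPase inhibition seen as more IP1 and lower FRET ratio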
Target sequence (P97697 whole entry, looked up): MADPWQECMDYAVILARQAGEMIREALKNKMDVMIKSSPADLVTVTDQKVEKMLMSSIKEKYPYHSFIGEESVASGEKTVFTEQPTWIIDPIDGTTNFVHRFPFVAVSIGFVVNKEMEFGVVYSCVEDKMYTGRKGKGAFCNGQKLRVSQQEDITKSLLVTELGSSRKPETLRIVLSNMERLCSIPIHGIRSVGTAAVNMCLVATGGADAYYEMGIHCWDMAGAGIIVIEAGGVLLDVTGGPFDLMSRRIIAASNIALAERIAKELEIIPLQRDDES
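CHO-M1, 2000 cells/well, cultured 16–30 h; cpd up to 46 uM; carbachol (50 uM solution, stimulation buffer w/ 50 mM LiCl, pH 7.4), 30 min 37C; IP-One TR-FRET, 10 min RT; Ex 320/Em 665, 620; Hill-fit AC50.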
PNC assembly inh: perinucleolar compartment assembly inhibition; PC3M PTB-GFP, PNC prevalence imaging, 16 h; hits give low values; activity change (PNC), negative = inhibition, % at 10 µM; 140,000 tested, 3.1% active; AID 2417;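 active = readout at or below -70, meaning at least 70% loss of cells showing the perinucleolar compartment, a nuclear body marking cancer cells; inconclusive = readout between -30 and a set limit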;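 note: plate controls were DMSO wells for no effect and camptothecin positive control wells for full effect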
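PC3M cells stably expressing PTB-GFP, 750–1000 cells/well, treated 16 h at 37 °C with compound (23 nl of library stock), in duplicate. After paraformaldehyde fixation and Hoechst stain, imaged at 20x; PNC prevalence scored by image analysis.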
Active calls of the source: *; ? = inconclusive; / = no result shown; [ ] = another dose, or the depositor's remark. Shown is part of a subset that was picked to be rich in hits. Unless noted, calls come from the whole dose curve; as a rule, active = well fitted curve in the direction sought with a large enough effect; inconclusive = small, poorly fitted or top-dose-only effect, or another doubt; inactive = no such curve, though single readings can be large; an effect the other way counts as inactive or inconclusive. Unless noted, % is set by controls: 0 for no effect and ±100 for the full control effect.

SMILES | IMPase Li inh | 12-hLO inh | IMPase cell inh | PNC assembly inh
O=C1c2ccccc2NC(c2ccccn2)N1c1ccccc1F (stereo unspecified) | 7% | -3% | -15 | ?
O=C(O)c1ccccc1-c1nc2ccccc2n1-c1ccccc1 | -8% | -2% | / | -109*
CC(C)(C)NC(=O)CCCCCCCC(=O)NC(C)(C)C | -1% | / | / | /
O=C(CSc1ncn(-c2ccccc2)n1)Nc1ccc2c(c1)OCCO2 | 0%[38.3 µM] | -2% | 7 | -86*
CC(=O)Nc1nc(NC(C)=O)c2[nH]c(CO)nc2n1 | -6% | -1%[11.4 µM] | / | /
COc1ccc2[nH]c(=O)c(CN(Cc3cccs3)C(=S)Nc3cccc(C)c3)cc2c1 | 1% | 4% | 6 | -100*
CCC1CCCCN1S(=O)(=O)c1ccc(NC(=O)c2cccs2)cc1 (stereo unspecified) | 5% | -5% | 19 | -100*
CCCCOc1ccc(C(=O)NC)cc1 | -2%[38.3 µM] | -3% | 5 | 2
Cc1ccc(C)c(-n2c3nc(=O)[nH]c(=O)c-3cc3cc([N+](=O)[O-])ccc32)c1 | 20% | -17% | / | -116*
CC[C@H](CN(C)C)C(=O)c1ccco1 | 4% | 1%[11.4 µM] | / | /
C(/CCc1ccccc1)=N\n1cnnc1 | 3% | -1% | -4 | -100*
CCC1CO1 (stereo unspecified) | -7% | -1% | / | /
Brc1ccc(-c2nc(-c3ccccn3)no2)o1 | 6%[38.3 µM] | -9% | 12 | 38
O=C(CSc1nc(Nc2ccccc2)nc(N2CCOCC2)n1)N1CCc2ccccc21 | 20%[38.3 µM] | 11% | ? | -117*
COC(=O)c1cc(C)sc1NC(=O)C1C2C=CC(CC2)C1C(=O)O (stereo unspecified) | 10µM* | -1% | / | ?
O=C(Nc1ccccn1)c1cc(-c2cccnc2)nc2ccc(Br)cc12 | 11µM* | 0% | ? | 21
COCCCNC(=O)C1CCN(S(=O)(=O)c2c(C)noc2/C=C\c2ccc(OC)cc2)CC1 | 14%[38.3 µM] | 2% | 0 | -109*
COc1cccc(-n2nnc3c(=O)n(Cc4ccc(C)cc4)cnc32)c1 | 3%[38.3 µM] | -7% | -1 | 13
Cc1ccccc1N(CC(N)=O)S(C)(=O)=O | -13%[38.3 µM] | -4% | -10 | 20
C=CCN=C(CC)C1=C(O)CCCC1=O | / | -7% | 2 | -109*
Cc1cc(C(F)(F)F)nn1CC(=O)Nc1ccc(Br)c2cccnc12 | 9% | -8% | -12 | -100*
N=c1n(CC(=O)c2ccc([N+](=O)[O-])cc2)c2ccccc2n1Cc1ccccc1 | 6% | 4% | -1 | -9
Cc1cc(O)c(NC(=O)c2ccco2)cc1C | 26%[38.3 µM] | 8% | 7 | ?
Cc1ccc(NS(=O)(=O)c2ccc(Cl)c(NC(=S)NC(=O)C3CCCCC3)c2)cc1Cl | 16% | ? | / | 24
CCOC(=O)C1CCCN(C(=O)C(C)Oc2ccc(Cl)cc2Cl)C1 (stereo unspecified) | 29%[38.3 µM] | -7% | -5 | 13
SMILES | IMPase Li inh | 12-hLO inh | IMPase cell inh | PNC assembly inh
CS(=O)(=O)N1CCCC(C(=O)NCc2ccccn2)C1 (stereo unspecified) | -3%[38.3 µM] | 2% | -5 | -110*
Cc1ccc(CNc2oc(C)nc2C#N)cc1 | / | -5% | 3 | -85*
CCOCC(=O)Nc1cccc(Br)c1 | 25%[38.3 µM] | 6% | 4 | 25
CCCCCCOc1ccc(C(CC(N)=O)C(=O)O)cc1 (stereo unspecified) | 4% | / | / | /
CC(C)n1c2ccccc2c2nnc(SCC(=O)Nc3ccccc3C(=O)O)nc21 | 7.9µM* | / | / | /
CC1=NN(c2ccccc2)C(=O)C1c1ccccc1 (stereo unspecified) | 16% | -6% | / | -91*
COC(=O)c1[nH]c2c(c1C)C(=O)CC(c1ccccc1)C2 (stereo unspecified) | 15%[38.3 µM] | 3% | 4 | -111*
COc1ccc(CC(=O)Nc2oc(-c3ccccc3)c(-c3ccccc3)c2C#N)cc1OC | 12% | 3% | 1 | -100*
CSc1nnc(NC(=O)CCc2ccccc2)s1 | 28µM* | -7% | -6 | 30
Cc1cc(NC(=O)CSc2nc3c(sc4ccccc43)c(=O)n2CCc2ccccc2)n[nH]1 | ? | 0% | -15 | ?
O=c1cc(CNc2cc(Cl)ccc2Cl)nc2sccn12 | -3% | -1% | / | -113*
Cc1cc(C)c(S(=O)(=O)Nc2ccc3c4c(cccc24)CC3)c(C)c1 | 12%[38.3 µM] | -15% | 10 | -88*
O=C(COC(=O)c1ccc(NS(=O)(=O)c2ccc3c(c2)OCCO3)cc1)NCC1CCCO1 (stereo unspecified) | 6%[38.3 µM] | 0% | 1 | -92*
CCOC(=O)C1CCN(C(=O)COC(=O)CNC(=O)c2ccc(OC)cc2)CC1 | -3% | / | / | /
O=c1cc(-c2ccccc2O)oc2c1ccc1ccccc12 | 8% | -5% | -4 | /
CCn1c2c(c3cc(Br)ccc31)CCC/C2=N\O | 11µM* | -12% | ? | -24
CCOC(=O)CC1C(=O)NCCN1C(=S)Nc1ccccc1 (stereo unspecified) | -2% | 0% | / | -91*
FC(F)(F)c1ccccc1Cl | -4% | -4% | / | /
CCOc1ccc2cc(C#N)c(SCC(=O)N3CCOCC3)nc2c1 | 2.8µM* | -10% | -20 | ?
C[C@@]1(O)C(O)[C@@H](CO)O[C@H]1n1cnc2c(NC3CCCC3)nc(Cl)nc21 (stereo partly specified) | -6% | -5% | / | /
CC(C)CNC(=O)CC(=O)NN=C1CCCC1 | -5% | 0% | / | -113*
Cc1cc(NC(=O)CC23CC4CC(C2)CC(CC(=O)Nc2cc(C)on2)(C4)C3)no1 | 28%[38.3 µM] | -1% | 3 | -92*
C/C(CCC(=O)OC[C@H]1O[C@H](C#Cc2ccccc2)C=C[C@@H]1Oc1ccc(C)cc1)=N\O[C@@H](C)CN1CCCCc2nc(C)c(C)cc21 | 27% | -6% | / | -23
Cc1cccc(NC(=O)COC(=O)CNC(=O)C2CCCCC2)c1 | -2%[38.3 µM] | -1% | 8 | -8
CNC(=O)C(Sc1nc(C)nc2c1oc1ccccc12)C(C)=O (stereo unspecified) | 4.5µM* | -14% | -25 | -2
SMILES | IMPase Li inh | 12-hLO inh | IMPase cell inh | PNC assembly inh
CCN(CC)c1ccc(/C=N/n2nnnc2N)c(O)c1 | -2%[38.3 µM] | -8% | 15 | -120*
C=CCNC(=S)NNC(=O)c1ccc(OC(C)C)cc1 | -6%[38.3 µM] | 2% | 7 | -91*
O=c1c2sccc2nc(SCc2ccc([N+](=O)[O-])cc2)n1Cc1ccccn1 | 25% | -1% | / | -84*
Clc1ccc2c(c1)-c1nnc(Br)n1-c1ccccc1S2 | 9% | -4% | 0 | -100*
N#CC1=C(S)N(c2ccccc2)C(c2cccs2)NC1=O (stereo unspecified) | -4% | 2% | -2 | 35
CC1=C(C(=O)OCc2ccccc2)C(c2ccccc2)NC(=O)N1CCCCCC(=O)O (stereo unspecified) | 6% | -1% | / | -80*
CCOC(=O)N1CCN(C(=O)CS(=O)Cc2nc(-c3cccc(C)c3)oc2C)CC1 (stereo unspecified) | 5%[38.3 µM] | 2% | -8 | -28
